Assay results published in PubChem BioAssay (NCI).
About 79,000 compounds went through this panel and 15% of them were active in at least one assay; those are over-represented in the sample as a whole. No stated cut-off is given here; in the data, active means growth inhibition above about 70%; inactive means the rest.

Assays:
[1] = NCI Yeast Anticancer Drug Screen. Data for the rad50 strain (AID 155);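 further: 0% = growth of vehicle-only cultures of the same strain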; conditions: S. cerevisiae rad50 strain growth inhibition; at 50.0 µM; active compounds read high
Method in brief: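 Cells are treated with compound, grown, and their growth is then scored against vehicle-only cultures of the same repair-deficient yeast strain.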

[2] = NCI Yeast Anticancer Drug Screen. Data for the mec2-1 strain (AID 157); conditions: S. cerevisiae mec2-1 strain, at 50.0 µM, active compounds read high
Method in brief: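 Each compound was tested on mec2-1 yeast, a strain altered in DNA damage repair or cell cycle control. Growth inhibition is reported relative to vehicle.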

[3] = NCI Yeast Anticancer Drug Screen. Data for the sgs1 mgt1 strain (AID 161);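 further: 0% = growth of cultures given vehicle only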; conditions: S. cerevisiae sgs1 mgt1 strain, at 50.0 µM, active compounds read high
Method in brief: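 Inhibition of yeast growth, normalised to vehicle-treated controls, is reported for a strain bearing genetic alterations in DNA damage repair.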

[4] = NCI Yeast Anticancer Drug Screen. Data for the cln2 rad14 strain (AID 165);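 further: 0% = growth equal to vehicle treated cultures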; conditions: S. cerevisiae cln2 rad14 strain, at 50.0 µM, active compounds read high
Method in brief: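 Test compounds were added to cln2 rad14 yeast cultures; inhibition of growth was then determined by comparison with vehicle treatment.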

[5] = NCI Yeast Anticancer Drug Screen. Data for the bub3 strain (AID 167); conditions: S. cerevisiae bub3 mutant strain, at 50.0 µM, active compounds read high
Method in brief: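 Part of a panel of yeast mutants defective in DNA damage repair or cell cycle regulation. Each strain is grown with compound, and inhibition is calculated relative to solvent-treated cultures.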

[6] = NCI Yeast Anticancer Drug Screen. Data for the mlh1 rad18 strain (AID 175); conditions: S. cerevisiae mlh1 rad18 strain growth inhibition; at 50.0 µM; active compounds read high
Method in brief: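 Inhibition values reflect reduced growth of mutant yeast versus vehicle-treated controls following compound exposure; the mutations affect DNA damage repair.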

Measured: growth inhibition

CC(=O)Oc1cc2c(cc1C(NC(N)=O)c1ccc3c(c1)OCO3)OCO2 (stereo unspecified)
inactive: [1] 1.95% | [2] 2.7% | [3] 1.55% | [4] -11.2% | [5] 16.4% | [6] 12.4%

CC(Cl)(CCl)C(=O)NCNC(=O)C(C)(Cl)CCl (stereo unspecified)
inactive: [1] 51.5% | [2] 3.8% | [3] 8.2% | [4] -19.1% | [5] 15.8% | [6] 28.2%

CC(=O)CCC(=O)OCc1ccccc1
inactive: [1] 35.1% | [2] 7.75% | [3] 1.3% | [4] 10.3% | [5] -3% | [6] 4.2%

O=C(O)COc1ccc(F)c(F)c1F
inactive: [1] -16.1% | [2] 4.5% | [3] 21.1% | [4] -9.6% | [5] -2.75% | [6] -20.1%

COC(c1ccccc1)c1ccccc1
inactive: [1] -21.1% | [2] 4.9% | [3] 29.5% | [4] -16.4% | [5] 1.75% | [6] -8%

CN=c1ss/c(=N\C(=S)N(C)C)n1C
inactive: [1] -0.2% | [2] -10.5% | [3] -21.6% | [4] 28% | [5] -11.5% | [6] 6.8%

Cc1c(O)c2cccc(-c3ccccc3)c2oc1=O
inactive: [1] 5.8% | [2] 17.5% | [3] 11.1% | [4] -6.3% | [5] -4.8% | [6] 17.6%

O=C(Cc1ccccc1)N/N=C(\C1=Nc2ccc([N+](=O)[O-])cc2NC1O)C(O)c1ccc([N+](=O)[O-])cc1 (stereo unspecified)
inactive: [1] 10% | [2] 9.6% | [3] 1.7% | [4] 18.2% | [5] 20.6% | [6] 18.2%

CCCC(=O)NC(C)(C)C
inactive: [1] 8.8% | [2] -5.3% | [3] -33.9% | [4] 2.9% | [5] 6.2% | [6] -21%

S=C1SCN(C(c2ccccc2)c2ccccc2)CN1C(c1ccccc1)c1ccccc1
inactive: [1] 12.2% | [2] 22.2% | [3] 9.4% | [4] -20.1% | [5] -4.75% | [6] 28.2%

C=C1C(=O)O[C@@H]2[C@@H]3[C@@H](C)C(=O)C=C[C@]3(C)CC[C@@H]12
inactive: [1] -15.9% | [2] -49.1% | [3] -11.2% | [4] 7.05% | [5] -35.6% | [6] -14.9%

CN(N=O)C(=O)NC(C=O)C(O)C(O)C(O)CO (stereo unspecified)
inactive: [1] 5.25% | [2] -23.4% | [3] 28.4% | [4] 12.2% | [5] 0.4% | [6] 1.6%

CCOCC(C)(CO)CC(C)CO (stereo unspecified)
inactive: [1] -10.2% | [2] 1.35% | [3] -5.6% | [4] -6.6% | [5] -4.55% | [6] 4%

COc1ccc(NS(=O)c2ccccc2OC)cc1 (stereo unspecified)
inactive: [1] 2.7% | [2] 4.5% | [3] 14.3% | [4] -18.9% | [5] 8.05% | [6] 5.5%

Cc1ccc([N+](=O)[O-])cc1NC(=O)C(=O)C(C(=O)c1ccccc1F)C1OC(=O)c2ccccc21 (stereo unspecified)
inactive: [1] -3.1% | [2] 5.7% | [3] -14.4% | [4] 13.1% | [5] -1.1% | [6] -1.9%

c1ccc(CNc2ncnc3n[nH]nc23)cc1
inactive: [1] -14% | [2] -11.8% | [3] 1.2% | [4] 0.3% | [5] 20.1% | [6] -8.3%

NNc1nnc(Cl)c2c1ncn2Cc1ccccc1
inactive: [1] -16.9% | [2] -7.45% | [3] 23.1% | [4] -21.4% | [5] 2.75% | [6] 20.6%

O=P(O)(Cc1ccccc1)OCC1(O)OCC(O)C(O)C1O (stereo unspecified)
inactive: [1] -16.1% | [2] -6.35% | [3] -28.6% | [4] 12.7% | [5] -19.8% | [6] -23.2%

O=[N+]([O-])c1ccc2oc3cccnc3c2c1
inactive: [1] 28.6% | [2] -2.8% | [3] -2.65% | [4] -14.1% | [5] 1.3% | [6] 12.8%

CC(=O)OC/C(=C/C#N)C1CCC2C3CCC4CC(OC(C)=O)CCC4(C)C3CCC12C (stereo unspecified)
inactive: [1] 47% | [2] 30.7% | [3] 45.5% | [4] 40% | [5] 21.5% | [6] 57.5%

CC1(C)N=C(N)N=C(N)N1c1cccc(OCc2cccc([N+](=O)[O-])c2)c1
inactive: [1] 0.55% | [2] 7.2% | [3] -31.3% | [4] 24.6% | [5] -30.3% | [6] -14.8%

CCCCCCCCCCCSc1ccc2ccccc2c1
inactive: [1] 5.75% | [2] 14.7% | [3] 6.75% | [4] -20.5% | [5] -18.6% | [6] 5.3%

Cc1csc2nc(-c3ccccc3)[nH]c(=S)c12
inactive: [1] 5.5% | [2] 6.4% | [3] 10.9% | [4] -22.8% | [5] -4.8% | [6] 6.75%

[Mn].[NH-]C(CSSCC(N)C(=O)O)C(=O)O (stereo unspecified)
inactive: [1] -2.45% | [2] -0.4% | [3] -1% | [4] 5.5% | [5] 22.6% | [6] 9%

Cc1cc(=O)n2c3c(cccc13)CCC2
inactive: [1] 26.3% | [2] -1.5% | [3] -3.15% | [4] 7.15% | [5] 3.9% | [6] 11.9%

CC(=O)NC1C(OCC(=O)NC(C)C(=O)NC(CCC(=O)NCCCCCNc2ccc([N+](=O)[O-])c3[nH]c4ccccc4c(=O)c23)C(N)=O)C(O)C(CO)OC1(C)OCc1ccccc1 (stereo unspecified)
inactive: [1] -7.65% | [2] -3.35% | [3] 1.05% | [4] 21.2% | [5] -12.1% | [6] 18.1%

CC1c2c(ccc3c2CCC=C3)CCC1CC1=CCCc2ccc3ccccc3c21 (stereo unspecified)
inactive: [1] 6.7% | [2] -1.6% | [3] 1.1% | [4] -13.3% | [5] 0.1% | [6] 9.85%

CCCCC(CC)CSCCOC(C)OCCSCC(CC)CCCC (stereo unspecified)
inactive: [1] 34.3% | [2] 2.25% | [3] 25.6% | [4] 39.9% | [5] 6.6% | [6] 27.9%

CC(C)NC(=O)C1C2CCC(C2)C1C(=O)NC(C)C (stereo unspecified)
inactive: [1] 3.55% | [2] -1% | [3] 2.35% | [4] -28.4% | [5] -0.3% | [6] -7.25%

[Cl-].[Nd+3].[O-]/N=C(\c1ccccc1)c1ccccn1.[O-]/N=C(\c1ccccc1)c1ccccn1.[O-]/N=C(\c1ccccc1)c1ccccn1
inactive: [1] 50.1% | [2] 35.4% | [3] 42.6% | [4] 25.2% | [5] 47% | [6] 58%

COC(=O)CCc1onc(Br)c1CCl
inactive: [1] 17.8% | [2] 9.05% | [3] -7.55% | [4] 0.35% | [5] 9.95% | [6] 9.5%

NC(N)=NNC(=S)S
inactive: [1] 10.9% | [2] -5.15% | [3] 23.5% | [4] 5.1% | [5] 20.3% | [6] 12.8%

COC(=O)c1cccnc1F
inactive: [1] 3.9% | [2] -15.2% | [3] -14.7% | [4] -1.65% | [5] -30.2% | [6] -2.45%

ClC(Cl)(Cl)C(Cl)(Cl)C(Cl)(Cl)Cl
inactive: [1] 42.1% | [2] 14.8% | [3] 16% | [4] -19.4% | [5] 6.75% | [6] 24.3%

C/C=C(\C)c1cc(=O)c2c(C)cc3c(c2o1)C(=O)c1c(OC)cccc1C3=O
inactive: [1] 14.2% | [2] -14.8% | [3] -1.05% | [4] -4.65% | [5] -6.95% | [6] 23.9%

O=C(O)c1cccc(C#Cc2ccccc2)c1
inactive: [1] 16.7% | [2] 5.25% | [3] 12.5% | [4] -15.4% | [5] 4.55% | [6] 25.1%

O=c1[nH]c2c(Cl)cccc2c2ccccc12
inactive: [1] 40.5% | [2] 18.9% | [3] -7.45% | [4] -18.1% | [5] -17.9% | [6] 14.3%

NC1=NN(O)C2=CC(Br)C=CC2=N1 (stereo unspecified)
inactive: [1] 10.3% | [2] -7.4% | [3] 11.6% | [4] 7.55% | [5] 43.1% | [6] 22.4%

Cc1cc(C)c2cccc-2c(C)c1
inactive: [1] -11.8% | [2] -11.3% | [3] -12.3% | [4] -6.15% | [5] -4.9% | [6] -9.95%

Oc1cc2ccc3c(c2cc1O)CCc1cn[nH]c1-3
inactive: [1] 7.1% | [2] 9.25% | [3] 17.5% | [4] -0.55% | [5] 15.8% | [6] 15.5%

N#CC(C#N)=CNC(=S)Nc1ccc(S(=O)(=O)Nc2nccs2)cc1
inactive: [1] -24.7% | [2] -35.8% | [3] -13.4% | [4] 4.85% | [5] -3.05% | [6] -3.65%
